Results on 18 molecules are retold here after PubChem BioAssay (NCATS).

Several values for one entry are separate records, joined by “and”; a condition that tells them apart may be missing. Equal values may be shown once. Inconclusive results are not listed. More than one record can exist for a structure, and the calls need not agree. Activity calls are given as the source filed them. Calls come from the whole dose curve; as a rule, active = well fitted curve in the direction sought with a large enough effect; inconclusive = small, poorly fitted or top-dose-only effect, or another doubt; inactive = no such curve, though single readings can be large; an effect the other way counts as inactive or inconclusive.

The target of experiment [1] is Glutathione peroxidase 1 (Homo sapiens) (UniProt P07203). Kind of experiment: Primary qHTS Assay for Inhibitors of Recombinant Selenoprotein Glutathione Peroxidase 1 (GPX1) (AID 1845191). For activity, negative = inhibition: % is set by controls: 0 for no effect and ±100 for the full control effect. Note: nearly all actives have a fitted effect of over 65% in size. A digest of the protocol: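 GPX1 10 nM, GR 100 nM, GSH 1 mM, NADPH 0.5 mM, CHP 0.5 mM (final). 30-min cpd preincubation, RT. Ex340/Em450 read t=0, t=15 min.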
The target in experiment [2] is Phospholipid hydroperoxide glutathione peroxidase GPX4 (Homo sapiens) (UniProt P36969). Kind of experiment: Primary qHTS Assay for Inhibitors of Recombinant Selenoprotein Glutathione Peroxidase 4 (GPX4) (AID 1845192). Note: nearly all actives have a fitted effect of over 65% in size. Note: potency is the fitted concentration of half-maximal effect. A digest of the protocol:
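qHTS, GR-coupled: GPX4 200 nM + cpd 30 min RT → GSH 1 mM, NADPH 0.5 mM, GR 100 nM → CHP 0.5 mM start; fluor 340/450 at t0 and t15 min; no-enzyme wells as control.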

Experiment [3] deals with Nanoluciferase (engineered Oplophorus gracilirostris luciferase). Put plainly: Primary Nanoluciferase (NLuc) qHTS assay for identification of artifact compounds. (AID 1845222). For activity, negative = inhibition: series mostly up to about 54 µM. Note: potency is the fitted concentration of half-maximal effect. The gist of the method: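 Luminescence read-out of secreted NLuc in S16 cell conditioned medium (1:55); compounds tested with 15 min RT preincubation, then Nano-Glo substrate 1:100, 5 min. % inhibition vs no-enzyme and DMSO controls, 4-parameter Hill fit.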

The nature of experiment [4]: Primary redox qHTS assay for identification of artifact compounds. (AID 1845223).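 Note: 0% = DMSO and 100% = reference compound.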 A digest of the protocol: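 Redox-cycling detection via DTT (250 uM final) oxidation coupled to Amplex Red (25 uM)/HRP (250 mU/mL) in HBSS. 15 min preincubation plus 30 min after DTT, room temperature. Ex/Em 525/598 nm; 4-parameter Hill fit against DMSO and 10 uM DA3003.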
Experiment [5] is described as follows: Primary fluorescence-based thiol-reactive (MSTI) qHTS assay for identification of artifact compounds. (AID 1845221).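 For activity change, negative = thiol reactive: series mostly up to about 54 µM; thiol-reactive compounds lower the probe fluorescence signal.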 Note: nearly all actives have a fitted effect of over 65% in size. Note: potency is the fitted concentration of half-maximal effect. The gist of the method: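 Reactivity toward the thiol probe MSTI (4 uM) is scored by fluorescence at Ex/Em 525/598 nm after 1 h at room temperature. Acetyl-MSTI and MSTI define the activity scale.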
In experiment [6] the target is Luciferin 4-monooxygenase (Photinus pyralis) (UniProt P08659). Put plainly: Primary firefly luciferase (FLuc) qHTS assay for identification of artifact compounds. (AID 1845220). Note: nearly all actives have a fitted effect of over 60% in size. A digest of the protocol: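 qHTS, 15 min compound preincubation with substrate (10 uM luciferin, 10 uM ATP) at RT, then 10 nM FLuc; 5 min; luminescence; % inhibition vs no-enzyme/DMSO controls, 4-parameter Hill fit.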

Sequence of Phospholipid hydroperoxide glutathione peroxidase GPX4 (Homo sapiens) (P36969 whole entry, looked up): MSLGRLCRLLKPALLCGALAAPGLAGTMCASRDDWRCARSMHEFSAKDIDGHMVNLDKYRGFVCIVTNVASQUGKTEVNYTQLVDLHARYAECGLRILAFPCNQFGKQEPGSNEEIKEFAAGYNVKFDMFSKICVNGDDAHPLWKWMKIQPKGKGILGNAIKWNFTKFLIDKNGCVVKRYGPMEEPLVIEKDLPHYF
Sequence of Glutathione peroxidase 1 (Homo sapiens) (P07203 whole entry, looked up): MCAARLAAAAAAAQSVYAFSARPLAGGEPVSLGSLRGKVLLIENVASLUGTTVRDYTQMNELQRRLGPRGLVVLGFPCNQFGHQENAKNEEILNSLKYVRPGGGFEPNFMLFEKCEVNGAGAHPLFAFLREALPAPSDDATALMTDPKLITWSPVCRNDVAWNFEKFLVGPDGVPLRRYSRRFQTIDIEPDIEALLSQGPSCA

In the case of `Cn1c2ccc(NC(=O)c3ccccc3)cc2c(=O)n2nc(C(=O)O)cc12`, the Potency result in experiment [1], in experiment [2], in experiment [3] and in experiment [4] was “inactive” throughout.
As for `CC(C)c1ccc2c(c1)C(O)CC1C(C)(C(=O)O)CCCC21C` (stereo not given), the Potency result in experiment [1], in experiment [2], in experiment [5], in experiment [3] and in experiment [4] was “inactive” throughout.
On to `CCOc1ccc(-c2cc(NC(=O)c3c(F)cccc3F)c(C(=O)O)s2)cc1`, for which the Potency entry in experiment [1], in experiment [2] and in experiment [4] was “inactive” in each case. In addition, in experiment [3], the Potency was 12 µM (active).
For the molecule `COc1cc(O)c(C(=O)O)c(CCc2ccccc2)c1`, the Potency result in experiment [1], in experiment [2], in experiment [5] and in experiment [4] was “inactive” throughout.
Consider `Cc1cc(-n2c(=O)[nH]c(=O)n(C)c2=O)ccc1Oc1ccc(SC(F)(F)F)cc1`, for which the Potency entry in experiment [1], in experiment [5], in experiment [3] and in experiment [4] was “inactive” in each case. Also, the Potency entry in experiment [2] is “inactive and 15.8 µM (active)”.
With `CCC(C)/C=C(C)/C=C/C1=CC2=C(Cl)C(=O)C(C)(OC(C)=O)C(=O)C2=CN1CCCCC(N)C(=O)O` (stereo not given), the Potency result in experiment [1], in experiment [6] and in experiment [3] was “inactive” in each case. The Potency in experiment [5] is 0.653 µM (active).
For `COc1cc(/C=C/C(=O)OC[C@H]2O[C@@H](OC3OC=C(C(=O)O)C4C(O)CC(C)(O)C34)[C@H](O)[C@@H](O)[C@@H]2O)cc(OC)c1O` (stereo not given in full), the Potency entry in experiment [1], in experiment [2], in experiment [3] and in experiment [4] was “inactive” each time.
Consider `COC(=O)C(Cc1ccccc1)NC(=O)c1ccccc1` (stereo not given), for which the Potency result in experiment [1], in experiment [2], in experiment [3] and in experiment [4] was “inactive” in each case.
As to `CC(=O)O[C@@H]1[C@H](O[C@@H]2O[C@H](CO)[C@@H](O)[C@H](O)[C@H]2O)[C@@H](O[C@@H]2O[C@@H](C)[C@H](O)[C@@H](O[C@@H]3O[C@H](CO)[C@@H](O)[C@H](O)[C@H]3O)[C@H]2O)[C@H](OC(=O)[C@]23CCC(C)(C)C[C@H]2C2=CCC4[C@@]5(C)C[C@H](O)[C@H](O[C@@H]6O[C@H](C(=O)O)[C@@H](O)[C@H](O)[C@H]6O)[C@@](C)(C(=O)O)C5CC[C@@]4(C)[C@]2(C)CC3)O[C@@H]1C` (stereo not given in full), the Potency result in experiment [1] and in experiment [2] was “inactive” in each case. For the same molecule, the activity change, negative = thiol reactive in experiment [5] was 244% [at 11.5 µM] (inactive). Also, the activity, negative = inhibition in experiment [3] was 4.94% [at 11.6 µM] (inactive). In experiment [4], the redox activity (% of DA3003) was -2.45% [at 11.5 µM] (inactive).
In the case of `C=CC(C)(CC/C=C(\C)C(=O)OC[C@H]1O[C@@H](OC(C)(C=C)CC/C=C(\C)C(=O)O[C@H]2[C@H](O)[C@@H](O)[C@H](OC(C)(C=C)CC/C=C(\C)C(=O)O)O[C@@H]2CO)[C@H](O)[C@@H](O)[C@@H]1O)O[C@@H]1O[C@H](CO)[C@@H](O)[C@H](O)[C@H]1O` (stereo not given in full), the Potency entry in experiment [1] and in experiment [2] was “inactive” throughout. The activity change, negative = thiol reactive in experiment [5] is 79.7% [at 11.5 µM] (inactive). Besides, the activity, negative = inhibition in experiment [3] was 3.18% [at 11.6 µM] (inactive). In addition, the redox activity (% of DA3003) in experiment [4] was 0.215% [at 11.5 µM] (inactive).
Take `COC(=O)C1=COC(OC2OC(CO)C(O)C(O)C2O)C2C(C)C(OC(=O)/C=C/c3ccc(O)cc3)C(O)C12` (stereo not given): the Potency entry in experiment [1], in experiment [6] and in experiment [3] was “inactive” each time. The Potency in experiment [5] is 11.6 µM (active).
With `CCc1nn(CCO)c(CC)c1Oc1cc(C#N)cc(C#N)c1`, the Potency entry in experiment [1], in experiment [6], in experiment [5] and in experiment [3] was “inactive” in each case.
For `CC1=C2C(=O)C=C(CO[C@@H]3O[C@H](CO)[C@@H](O)[C@H](O)[C@H]3O)[C@@H]2[C@H]2OC(=O)[C@H](C)[C@@H]2[C@@H](O)C1`, the Potency entry in experiment [1], in experiment [2], in experiment [3] and in experiment [4] was “inactive” in each case.
Consider `C/C=C/C=C/C=C/C(=O)N(C)C(C(=O)NC(C)C(=O)N1CCCC1C(N)=O)C(C)C` (stereo not given), for which the Potency entry in experiment [1], in experiment [2] and in experiment [3] was “inactive” throughout.
For the molecule `COC(=O)c1cc(OC)cc(OC)c1C(=O)c1c(OC)cc2c(c1O)C1CCC(O)C(C)(O2)O1` (stereo not given), the Potency entry in experiment [1], in experiment [2] and in experiment [3] was “inactive” throughout.
Take `C=C1C(OC(C)=O)[C@@]23CCC4[C@](C)(C(=O)O)CCC[C@@]4(C)[C@]2(O)CC[C@H]1C3` (stereo not given in full): the Potency result in experiment [1], in experiment [2], in experiment [5], in experiment [3] and in experiment [4] was “inactive” each time.
Turning to `CC(=O)NC(Cc1c[nH]c2ccccc(=O)c12)C(=O)O` (stereo not given), the Potency entry in experiment [1], in experiment [6] and in experiment [3] was “inactive” throughout. In addition, the Potency in experiment [5] is 5.32 µM (active).
Take `O=C(N[C@H](Cc1ccccc1)C(=O)O)c1sc2cc(F)ccc2c1Cl`: the Potency result in experiment [1], in experiment [2], in experiment [5] and in experiment [4] was “inactive” in each case.
